# Laboratory results published in ChEMBL document CHEMBL3988442, “University of Dundee, Small-Polar-MMV Screening Library” (2021).
# The campaign covered roughly 48,000 compounds. About 13,000 (27%) showed an effect of 50% or more. This is one part of the list.
# Tested on: Wolbachia pipientis
# Assay: Anti-Wolbachia Cell-Based Screen
# Assay type: functional
# Design: scale not given: in the data most compounds retested in dose-response had high values
# Conditions: 5 µM
row,SMILES,Percent Effect [%]
1,CC(=O)Nc1ccc(S(=O)(=O)NC(=O)CCC2CCCO2)cc1 (stereo not drawn),-4.56
2,CCS(=O)(=O)N(C)C1CCN(C(=O)c2ccc(Cl)cc2)CC1,-4.195
3,Cc1ccc(CN2C[C@H]3C(=O)N(CC4CC4)C[C@@]3(C(=O)O)C2)c(F)c1F,26.68
4,Cc1cc(C)n(Cc2cc(C(=O)N3CCCCC3c3nccs3)n[nH]2)n1 (stereo not drawn),94.44
5,Cc1cc(CN(C)C(=O)NCc2ccnc(N(C)C)c2)no1,-11.21
6,COCC(=O)N1C[C@@H](c2cc(O)nc(C)n2)[C@H](c2ccccc2F)C1,108.7
7,Cc1[nH]c(-c2ccccc2)nc1C(=O)N1CCC2(CCCO2)CC1,-0.5796
8,CCn1cncc1CN1CCc2nc3sccc3c(=O)n2CC1,89.02
9,Cc1ccc(CNC(C)c2nnc3n2CCCC3)o1 (stereo not drawn),-12.78
10,CC[C@H](CO)NC(=O)c1coc(COc2cccc(F)c2F)n1,-21.32
11,CC(C)(C)NC(=O)C1CSCN1S(=O)(=O)c1ccccc1S(C)(=O)=O (stereo not drawn),4.107
12,Cc1ccoc1C(=O)N1C[C@@H]2[C@@H](C1)OCC(=O)N2Cc1cccnc1.O=C(O)C(F)(F)F,8.295
13,CCn1cnnc1CNC(=O)N1CCN(c2ccccc2O)CC1,92.65
14,O=C1NCCc2c1sc1ccc(C(=O)N3CC[C@H](CO)[C@H](O)C3)cc21,1.887
15,O=C1CO[C@H]2CN(S(=O)(=O)c3ccccc3)C[C@H]2N1CC1CCCCC1,-1.242
16,Cn1cc(CN(CC2(O)CCNC2)C2CCCCC2)cn1 (stereo not drawn),118.9
17,O=C1OCCN1CCSc1nnnn1CC(F)(F)F,-1.95
18,O=C(CN1CCc2c(ncn2C2CC2)C1)NC1CCOCC1,127.5
19,CCN(C(=O)C1CC1)C(c1cccnc1)c1ccc2c(c1)CCO2 (stereo not drawn),-9.628
20,Cc1nccc(CC2COCCN(c3cnccn3)C2)n1 (stereo not drawn),114.6
21,CC(C)(C)NC(=O)C1CCCCN1Cc1nccn1CC(F)(F)F (stereo not drawn),-2.197
22,COc1ccccc1OCc1cc(C(=O)N2CCC(C(C)O)CC2)n[nH]1 (stereo not drawn),7.435
23,COc1ccc(CN(CCC#N)CCN2CCOCC2)cc1OC,124
24,O=C1NCCCN1Cc1nc(-c2ccc(N3CCCCC3)cc2)no1,-15.88
25,CCOC1CCN(C(=O)NCCc2ccn(-c3ccccc3)n2)CC1,152.6

row,SMILES,Percent Effect [%]
1,COc1ccc([C@@H]2CN(Cc3ccncc3)C[C@H]2c2cc[nH]n2)cc1.O=C(O)CC(O)(CC(=O)O)C(=O)O,69.64
2,O=C1CO[C@@H]2CN(S(=O)(=O)c3ccc(F)cc3)C[C@H]2N1,87.78
3,CCS(=O)(=O)c1ccc(N2CCC(NC(=O)c3ccccn3)CC2)cc1,1.284
4,CCn1nc2c(cc1=O)CN(CCCOc1ccc(C#N)cc1)CC2,-4.501
5,C[C@@H]1C[C@@H]2CCN(C(=O)c3cnccn3)C[C@H]2O1,-10.48
6,NCC1Cc2cc(-c3nccc(N4CCC(O)CC4)n3)cc(F)c2O1 (stereo not drawn),-9.833
7,CCc1ccc(O)c(C(=O)N2CCCN(CC(=O)N(CC)CC)CC2)c1,-4.449
8,Cc1ncc2c(n1)CN(Cc1cccc3c1OCCO3)CC2,-20.45
9,COc1cc(C)nc(N2CCN(C(C)c3nc(C)no3)CC2)n1 (stereo not drawn),-6.748
10,COCCCN1C(=O)CC[C@H]2CN(Cc3ccc4occc4c3)CC[C@H]21,-8.694
11,CCN1CC2(CCC1=O)CCN(Cc1nncn1C(C)C)CC2,3.317
12,CN(Cc1ccccn1)C(=O)Nc1cc(C(F)(F)F)c[nH]c1=O,11.49
13,Cc1nc(CN(C)C2CCCN(c3cccnn3)C2)no1 (stereo not drawn),-8.023
14,Cc1ccccc1N1CC(C)N(C(=O)CCn2cccn2)CC1=O (stereo not drawn),17.53
15,Cc1ncsc1CN1C[C@@H]2CN(S(C)(=O)=O)CCO[C@@H]2C1,-34.03
16,CCCOc1ccc(CNC(=O)N2CCC(C(N)=O)C2)cc1 (stereo not drawn),0.5279
17,Cc1cc(C)nc(N2CC=C[C@H]2C(=O)NCc2ccc3c(c2)OCO3)n1,114.7
18,O=C(O)C(F)(F)F.O=C1NC2(CCN(C(=O)N3CCOCC3)CC2)CC1c1cccnc1 (stereo not drawn),179.1
19,COc1cc(C(=O)NS(=O)(=O)c2cccc(C#N)c2)cc(Cl)c1OC,0.151
20,CCn1cc(CN2CCCN(C(=O)c3ccc(C)o3)CC2)cn1,126.6
21,Cc1nc2c(c(N3CCC(CN4CCCC4=O)CC3)n1)CCNCC2,-1.611
22,O=C(NCCc1cccc(O)c1)NC1CCN(c2ccccc2)C1=O (stereo not drawn),-1.396
23,CC(NC(=O)Cc1ccccc1F)C(=O)N1CCS(=O)(=O)CC1 (stereo not drawn),-3.92
24,COCC(C)NC(=O)NCCc1cccc(OC)c1O (stereo not drawn),-7.103
25,O=C(NCCNc1ccc(C(F)(F)F)cn1)c1ccc(Br)cc1,145.4

row,SMILES,Percent Effect [%]
1,CN1CCc2cc(C(=O)N(C)C)c(NCC3CC3)nc2CC1.O=C(O)C(F)(F)F.O=C(O)C(F)(F)F,92.24
2,COc1cccc2c1CCC2NC(=O)NCc1csc(N(C)C)n1 (stereo not drawn),7.815
3,COCc1noc(-c2ccc(N3CCCCC3COC)nc2)n1 (stereo not drawn),2.136
4,CC(CC(=O)Nc1ccc(C(=O)N(C)C)c(Cl)c1)n1cccc1 (stereo not drawn),-5.842
5,O=C(c1c[nH]nc1-c1cccc(F)c1)N1CCNC(c2ccccc2)C1 (stereo not drawn),39.59
6,CC(C)OCCOCc1cccc(NC(=O)NCc2ccncc2)c1,3.047
7,Cc1ccc(CN2CCOC(C)(c3cnn(C)c3)C2)cc1 (stereo not drawn),-10.42
8,O=C(O)C1(Oc2ccccc2)CCN(c2ccncc2)CC1,-10.06
9,O=C(c1cccnc1)N1Cc2ccccc2OCC1Cn1ccnc1 (stereo not drawn),99.63
10,CC(Cn1cccn1)NC(=O)NCCc1cnn(C)c1 (stereo not drawn),-2.639
11,Cc1nc(NC2CCN(C(=O)C3CC3)CC2)c2cnn(C)c2n1,200.9
12,Cc1cc(C(C)NC(=O)CCn2nnc3ccccc3c2=O)c(C)o1 (stereo not drawn),5.131
13,O=C(O)C(F)(F)F.O=C(O)C(F)(F)F.c1coc(CN2CCCC3(COCCN(Cc4c[nH]nn4)C3)C2)c1 (stereo not drawn),-3.131
14,Cc1cn(CC(=O)NCC(=O)NC2CC2)c2ccccc12,-10.11
15,Cc1n[nH]c(C)c1Sc1ccccc1NC(=O)N1CCCC(C(N)=O)C1 (stereo not drawn),-0.33
16,CNc1nc2c(s1)C(=O)CN(C(=O)NCc1ccccc1)C2,-1.017
17,O=C(Nc1ccc2c(c1)OCCO2)c1ccc(=O)[nH]n1,99.56
18,Cc1noc(Cl)c1CC(=O)NCC(C)(O)c1ccc(F)cc1F (stereo not drawn),5.104
19,c1coc(-c2nc3c(c(N4CCCN5CCC[C@H]5C4)n2)CCNCC3)c1,-2.635
20,COc1nc2c(cc1C(=O)NCc1noc(-c3ccco3)n1)CCC2,-22.9
21,CN1C[C@@H]2CN(C(=O)NCc3ccccc3)CCC[C@]2(C(=O)O)C1.O=C(O)C(F)(F)F,10.95
22,CC(C)(C)c1ncc(C(=O)NCCNc2ncccn2)s1,108.5
23,Cc1[nH]ncc1C(C)NCc1cccnc1 (stereo not drawn),-9.734
